Data published in the supplement of paper PMC7724964.

Target: T1, DOK2 146-252 IRS (domain begin residue: 146, domain end residue: 252), O60496
T1 chain: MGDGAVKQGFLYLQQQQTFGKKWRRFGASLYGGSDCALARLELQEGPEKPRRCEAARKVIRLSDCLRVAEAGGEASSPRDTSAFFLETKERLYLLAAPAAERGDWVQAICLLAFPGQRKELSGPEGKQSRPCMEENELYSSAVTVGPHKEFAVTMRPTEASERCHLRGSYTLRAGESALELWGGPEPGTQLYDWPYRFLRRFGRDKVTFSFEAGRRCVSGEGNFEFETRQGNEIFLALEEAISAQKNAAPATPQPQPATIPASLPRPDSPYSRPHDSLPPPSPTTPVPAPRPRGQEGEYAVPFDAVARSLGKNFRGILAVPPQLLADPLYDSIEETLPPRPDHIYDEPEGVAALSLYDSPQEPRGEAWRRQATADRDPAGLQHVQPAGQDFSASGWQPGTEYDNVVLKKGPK
Assay: phage ELISA signal ratio (GST-PRM binding over GST background); higher = stronger binding of peptide-phage to the PRM
Summary of the method: (§1)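 Human peptide recognition domains were expressed in 96-well plates as fusions to the C-terminus of glutathione S-transferase (GST) and selected against an M13 phage library displaying randomized hexadecapeptides, cysteine-free and glycine-flanked, on the gene-8 major coat protein. Five selection rounds were run, and approximately 48 individual clones from rounds 4 and 5 were tested by phage ELISA. Each value is the ELISA signal on the GST-domain fusion divided by the signal on GST alone. Positive clones were sequenced.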

Binder	phage ELISA signal ratio
HLTGQEGDWIWHWLEN	10.4
EWMWMDNPGFHMTEAT	13.6
PYTWYENPLWVPSPME	15.2
EQLWWSNPLWTEGIEE	16.1
DEWKWFDMVGTQTQTP	16.8
DLDFMWWDNPVHETDL	16.8
EWVEWVSPWMVEHGDW	17.8
VVNEQHGWKWMILEHE	20.7
QFIVWENEYYEHWGGK	21.1

Target: T2, DOK3 213-322 IRS (domain begin residue: 213, domain end residue: 322), Q7L591
T2 chain: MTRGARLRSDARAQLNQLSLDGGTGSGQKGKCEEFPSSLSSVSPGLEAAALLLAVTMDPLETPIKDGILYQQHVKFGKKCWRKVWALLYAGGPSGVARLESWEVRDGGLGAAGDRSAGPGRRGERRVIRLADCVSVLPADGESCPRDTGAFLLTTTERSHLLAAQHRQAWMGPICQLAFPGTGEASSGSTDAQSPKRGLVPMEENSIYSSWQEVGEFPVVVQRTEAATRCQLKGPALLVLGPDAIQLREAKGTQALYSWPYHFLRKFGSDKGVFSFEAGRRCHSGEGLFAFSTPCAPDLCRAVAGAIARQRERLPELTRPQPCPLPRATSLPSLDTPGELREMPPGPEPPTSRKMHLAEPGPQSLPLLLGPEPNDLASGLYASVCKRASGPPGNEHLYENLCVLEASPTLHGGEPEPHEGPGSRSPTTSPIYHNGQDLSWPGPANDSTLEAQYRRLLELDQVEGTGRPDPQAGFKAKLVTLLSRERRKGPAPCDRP
Assay: as above
Summary of the method: as §1

Binder	phage ELISA signal ratio
NQLRFNPQWTVPNFRN	3.31
EYKTMPWEEIMMPYNY	3.85
GHNEIMTIQQHATWLY	5.54
VWEEVMTMEQWQWHNF	5.77
WEWSQEIWLPPHMMVD	12.3

Target: DOK4 130-237 IRS (domain begin residue: 130, domain end residue: 237), Q8TEW6
Assay: as above
Summary of the method: as §1

Sequence of DOK4 130-237 IRS (domain begin residue: 130, domain end residue: 237), Q8TEW6 (Q8TEW6 whole entry): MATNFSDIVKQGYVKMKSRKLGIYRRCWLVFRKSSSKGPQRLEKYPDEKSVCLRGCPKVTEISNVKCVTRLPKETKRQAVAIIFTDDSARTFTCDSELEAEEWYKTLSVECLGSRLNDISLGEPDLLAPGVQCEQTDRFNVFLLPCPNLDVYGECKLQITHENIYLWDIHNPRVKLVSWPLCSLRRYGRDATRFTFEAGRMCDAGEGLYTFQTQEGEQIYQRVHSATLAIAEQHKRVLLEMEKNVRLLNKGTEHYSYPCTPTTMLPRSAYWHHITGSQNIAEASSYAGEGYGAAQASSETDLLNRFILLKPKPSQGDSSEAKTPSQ

Binder	phage ELISA signal ratio
EHLRPEMDWTYVWWEH	4.35
VIWTWNPMAGMEAWNI	5.11
YELSWTHTPWSHFIAT	6.86
MWEWTDNPSYTIPGQQ	7.86
WPEGIKYTWVKEHETE	8.42
QWMDLNDLQWTYNPWY	11.2
DDMIWQWQMNPIWMMD	11.5
FEWTSSPVWSDHQEHN	11.5
IEWTHTNWEWNKMETQ	11.9
PEQMEYWTWSPLHVSQ	13.1
YETPEPQWLWVMNPIH	14.6
GWDDQIWTWSPMYMPV	19

Target: DOK5 130-237 IRS (domain begin residue: 130, domain end residue: 237), Q9P104
Assay: as above
Summary of the method: as §1

Binder	phage ELISA signal ratio
GVGWAKQIEWTVSPMM	3.95
DWVWTIPFEQVFSEVM	4.96

Target: T3, DOK7 105-219 IRS (domain begin residue: 105, domain end residue: 219), Q18PE1
T3 chain: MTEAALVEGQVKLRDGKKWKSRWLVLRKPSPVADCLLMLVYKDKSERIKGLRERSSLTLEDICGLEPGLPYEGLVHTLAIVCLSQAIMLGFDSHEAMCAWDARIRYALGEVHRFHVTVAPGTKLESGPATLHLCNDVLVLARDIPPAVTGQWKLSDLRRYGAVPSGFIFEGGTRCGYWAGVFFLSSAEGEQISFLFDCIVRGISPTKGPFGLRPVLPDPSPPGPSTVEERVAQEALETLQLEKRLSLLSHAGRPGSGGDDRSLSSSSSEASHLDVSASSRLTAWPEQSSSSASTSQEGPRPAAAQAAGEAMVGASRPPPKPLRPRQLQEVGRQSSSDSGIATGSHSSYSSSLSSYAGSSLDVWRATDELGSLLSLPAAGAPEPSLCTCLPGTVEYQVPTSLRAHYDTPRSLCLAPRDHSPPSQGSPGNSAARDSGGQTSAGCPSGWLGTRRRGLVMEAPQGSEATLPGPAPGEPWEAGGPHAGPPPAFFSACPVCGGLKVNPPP
Assay: as above
Summary of the method: as §1

Binder	phage ELISA signal ratio
FETTWVLENGWWLPQA	9.36

Target: T4, DVL1 406-503 DEP (domain begin residue: 406, domain end residue: 503), O14640
T4 chain: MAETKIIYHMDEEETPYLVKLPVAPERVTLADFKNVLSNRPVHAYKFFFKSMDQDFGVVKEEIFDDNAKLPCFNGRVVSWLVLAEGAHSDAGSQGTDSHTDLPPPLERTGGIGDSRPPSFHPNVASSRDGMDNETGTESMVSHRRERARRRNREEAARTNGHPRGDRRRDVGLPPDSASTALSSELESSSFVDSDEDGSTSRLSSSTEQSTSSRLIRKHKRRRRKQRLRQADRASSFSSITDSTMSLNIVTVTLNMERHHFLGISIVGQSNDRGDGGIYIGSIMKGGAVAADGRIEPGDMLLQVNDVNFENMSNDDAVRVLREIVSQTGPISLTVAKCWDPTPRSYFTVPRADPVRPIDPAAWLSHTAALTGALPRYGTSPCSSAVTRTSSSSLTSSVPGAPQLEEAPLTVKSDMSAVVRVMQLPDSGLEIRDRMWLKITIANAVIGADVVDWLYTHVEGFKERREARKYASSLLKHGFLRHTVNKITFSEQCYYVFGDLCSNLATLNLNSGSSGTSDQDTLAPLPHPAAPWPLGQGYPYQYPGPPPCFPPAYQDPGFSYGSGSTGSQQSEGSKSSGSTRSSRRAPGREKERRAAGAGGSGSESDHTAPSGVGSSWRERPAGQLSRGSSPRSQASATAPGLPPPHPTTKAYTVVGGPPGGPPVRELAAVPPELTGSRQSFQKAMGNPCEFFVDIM
Assay: as above
Summary of the method: as §1

Binder	phage ELISA signal ratio
WEWQFWQDYMAQFPSE	3.48
VHWTLQSVTDWKWVPQ	31.9

Target: T5, DVL2 416-511 DEP (domain begin residue: 416, domain end residue: 511), O14641
T5 chain: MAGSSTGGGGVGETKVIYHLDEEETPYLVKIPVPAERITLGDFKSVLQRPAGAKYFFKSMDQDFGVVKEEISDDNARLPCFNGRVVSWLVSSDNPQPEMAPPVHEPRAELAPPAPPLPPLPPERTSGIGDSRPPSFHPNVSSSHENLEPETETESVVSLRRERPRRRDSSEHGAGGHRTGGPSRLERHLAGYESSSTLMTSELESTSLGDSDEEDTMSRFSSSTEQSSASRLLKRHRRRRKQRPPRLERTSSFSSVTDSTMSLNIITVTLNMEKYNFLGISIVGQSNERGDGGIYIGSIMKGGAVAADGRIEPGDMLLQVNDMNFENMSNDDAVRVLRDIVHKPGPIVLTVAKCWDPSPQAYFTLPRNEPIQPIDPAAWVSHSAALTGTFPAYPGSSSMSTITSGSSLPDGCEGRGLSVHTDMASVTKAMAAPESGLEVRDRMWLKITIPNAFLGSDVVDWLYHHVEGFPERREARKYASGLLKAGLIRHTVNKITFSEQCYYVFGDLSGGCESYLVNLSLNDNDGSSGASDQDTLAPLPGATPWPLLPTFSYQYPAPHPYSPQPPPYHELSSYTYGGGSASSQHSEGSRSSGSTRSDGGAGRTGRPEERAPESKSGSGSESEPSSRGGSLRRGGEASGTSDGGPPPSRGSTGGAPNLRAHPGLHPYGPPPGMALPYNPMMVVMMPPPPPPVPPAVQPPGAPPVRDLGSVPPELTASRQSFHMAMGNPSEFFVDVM
Assay: as above
Summary of the method: as §1

Binder	phage ELISA signal ratio
YWFWNPEIMDAQYMPV	7.02
MWFWNLDEAMPIWTAM	13.3
LWFWDVETGNAYKTQE	14.1
AYYWSITLGDIVYMVD	16.1
IYWDWEDGYIYEHQPE	18.2
YQPDMRMQDGKWYWII	20.4
MWYWDPGENTAIWVEQ	22.1
EMWYWDAVQGVPYKQG	23.9
PLENPTYKDGLWWWSV	24.4
VFWENQHWMQDLNPEW	26.1
KWMIDLTDWEAYWVPS	26.7
PETPYFSDGMWWWVKP	28.8
QAVPMWQDEHGYWWWN	33.3

Target: T6, DVL3 407-503 DEP (domain begin residue: 407, domain end residue: 503), Q92997
T6 chain: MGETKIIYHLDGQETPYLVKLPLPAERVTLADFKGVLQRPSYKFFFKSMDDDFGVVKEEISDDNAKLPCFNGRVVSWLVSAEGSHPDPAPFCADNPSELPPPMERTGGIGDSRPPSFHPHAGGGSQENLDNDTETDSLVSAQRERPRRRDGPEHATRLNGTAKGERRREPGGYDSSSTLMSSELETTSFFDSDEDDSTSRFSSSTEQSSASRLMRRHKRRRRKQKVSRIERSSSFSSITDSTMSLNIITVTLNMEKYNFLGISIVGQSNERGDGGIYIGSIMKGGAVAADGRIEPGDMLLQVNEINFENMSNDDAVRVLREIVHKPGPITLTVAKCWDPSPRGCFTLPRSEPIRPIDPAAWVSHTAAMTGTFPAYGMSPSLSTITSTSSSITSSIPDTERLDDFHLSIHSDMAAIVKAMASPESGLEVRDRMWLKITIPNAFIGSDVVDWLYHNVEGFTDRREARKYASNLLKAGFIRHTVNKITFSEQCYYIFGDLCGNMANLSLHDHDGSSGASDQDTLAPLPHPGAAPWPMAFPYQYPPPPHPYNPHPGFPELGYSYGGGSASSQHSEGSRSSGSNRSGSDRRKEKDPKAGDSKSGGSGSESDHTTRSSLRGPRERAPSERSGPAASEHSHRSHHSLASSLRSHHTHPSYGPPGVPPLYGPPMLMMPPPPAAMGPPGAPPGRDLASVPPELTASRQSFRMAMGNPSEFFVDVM
Assay: as above
Summary of the method: as §1

Binder	phage ELISA signal ratio
MDGWFWDHAPHFTMDF	4.23
PKYQFSLSAESLQWLM	18.1
PDLAAWRIWIMEEEQV	22.4
WQMNHLEEWRAYAETL	24.2

Target: DYNLL1 1-89 Dynein_light (domain begin residue: 1, domain end residue: 89), P63167
Assay: as above
Summary of the method: as §1

Sequence of DYNLL1 1-89 Dynein_light (domain begin residue: 1, domain end residue: 89), P63167 (P63167 whole entry): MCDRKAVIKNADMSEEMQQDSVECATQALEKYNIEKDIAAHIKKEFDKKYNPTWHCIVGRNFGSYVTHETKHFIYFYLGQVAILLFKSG

Binder	phage ELISA signal ratio
TQTSWWWSETPMFPFM	3.08
LQTPDWMWAPNVLESM	6.16
TQTGMWDETDSREHWD	11.5
TQTEFYASDWWMMENV	15.6
VQTDPWVGQLGDFMFV	17.1
WTQTEDPWEYTWLDLV	17.8
VQTDWYGVDGFWVPVL	18.1
SQTEWDWLEREWKPSI	19.4
TQTPVWGMDGWMWVTV	19.5
